Pf growth 48h = inhibits P. falciparum growth in the first generation, 48 h; 310,000 compounds, 5.9% hits; P. falciparum luciferase growth in erythrocytes, 48 h; AID 504832; Potency, µM (series often up to 28.7 µM), without a hit: at the top dose activity change, negative = inhibition, actives largely listed as inhibitors; further: potency means the concentration at half of the fitted maximal effect; on the % scale 0 is the no-effect control and ±100 the full control effect
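Luciferase-expressing parasites in RBCs, 2% Hct / 0.1% parasitemia final; RPMI 1640 + 0.5% Albumax; 37 C, 5% CO2, one generation; luminescence read-out, lower signal = inhibition.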
Shiga toxin inh = inhibitors of Shiga toxin in Vero cells. Vero cells, Shiga toxin protein synthesis inhibition reporter. inhibition, % at 38.7 µM. 290,000 compounds, 9.2% hits. AID 2315; in the data active means inhibition mostly above about 28%, no sharp cut-off; inactive means mostly below about 43%; further: 0% is about no effect
HCMV antiviral = human cytomegalovirus inhibition | HFF cells, HCMV-luciferase reporter, 72 h; stronger effect = lower value | activity change, negative = inhibition, % at 57.5 µM | 410,000 compounds, 4.5% hits | AID 1259415; in the data active means activity change below about -60%; inconclusive means no clear call, values can overlap the other calls; inactive means above about -39%; further: on the % scale 0 is the no-effect control and ±100 the full control effect
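Luciferase read-out from HCMV-luciferase-infected HFFs (MOI 1 PFU/cell) 72 h post infection at 37C; compounds added after 16 h cell attachment; activity normalized between buffer-only basal and Salinomycin (10uM) inhibitor controls.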
Pf growth 96h = P. falciparum growth inhibition at 96 hour, primary screen for plastid delayed-death inhibitors; P. falciparum luciferase reporter growth, 96 h; Potency, µM (titrated, usually from 28.7 µM), for the others: top-dose activity change, negative = inhibition, most hits filed as inhibitors; 320,000 compounds, 6.9% hits; AID 504834; further: potency means the concentration at half of the fitted maximal effect; on the % scale 0 is the no-effect control and ±100 the full control effect
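Two parasite generations (96 h, 37 C, 5% CO2) of compound exposure in infected erythrocytes (0.05% parasitemia, 2% hematocrit). Luciferase-reporter P. falciparum; decreased luminescence indicates inhibited growth, aimed at apicoplast-acting delayed death.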
Cycloheximide cs = affects cycloheximide protein synthesis inhibition readout, counter-screen. cell reporter, cycloheximide protein synthesis inhibition counterscreen. max response, %. 300,000 compounds, 12% hits. AID 2314; in the data active means max response mostly above about 13%, no sharp cut-off; inactive means mostly below about 14%; further: read at 38.3 µM for the half of the compounds with a filed dose; 0% is about no effect
HCV inh = blocks hepatitis C virus | Huh7.5.1 HCVcc-Cre infection, luciferase reporter, 44 h | Potency, µM (doses to about 41.8 µM), for inactives: top-dose activity change, negative = inhibition, actives largely listed as inhibitors | 340,000 compounds, 3.4% hits | AID 651820; further: potency means the concentration at half of the fitted maximal effect; on the % scale 0 is the no-effect control and ±100 the full control effect
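Whole-lifecycle infectious HCVcc-Cre system; cells 1,000/well, compound then virus (~0.5 moi) added 4 h after plating, 44 h culture. Luciferase read 15 sec following 15 min substrate incubation, room temp.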
Numbers without * were called inactive; [ ] = dose if it differs, or a comment. Hits are enriched below; roughly 21% of the tested compounds scored in any of these assays. Unless noted, the call rests on the fitted dose curve; in most records, active means well fitted inhibition curve with a large enough effect; inconclusive means small, poorly fitted or top-dose-only effect, or another doubt; inactive means no such curve, though single readings can be large or run the other way.

Screening COC(=O)[C@]12CCCCC=C1N(Cc1ccccc1)C(=O)[C@H](CC(=O)N1CCCC1)C2 returned HCMV antiviral -3.
Cc1ccc(-c2n[nH]c(=S)n2/N=C/c2ccc(C)s2)cc1 was read as Pf growth 48h 12µM*, Shiga toxin inh -17, HCMV antiviral 14, Pf growth 96h 12µM*, Cycloheximide cs -7 and HCV inh 0%.
`Nc1ccn(CC(=O)NCCCc2ccccc2)c(=O)n1` gave Pf growth 48h 21%, HCMV antiviral -81*, Pf growth 96h 27% and HCV inh -9%.
Screening COC(=O)c1ccc(COC(=O)C(CCS(C)(=O)=O)N2C(=O)c3ccccc3C2=O)cc1 (stereo not drawn) returned Pf growth 48h -9%, Shiga toxin inh 7, HCMV antiviral -20, Pf growth 96h 6.6µM*, Cycloheximide cs -1 and HCV inh 15%.
`CC(C)(C)c1ccc(C(=O)Nc2cccc(C(=O)N3CCOCC3)c2)cc1` gave Pf growth 48h 75%, Shiga toxin inh 57*, HCMV antiviral inconclusive, Pf growth 96h -38%, Cycloheximide cs 45* and HCV inh 5.6µM*.
`O=[N+]([O-])c1ccc(N/N=C\c2cccnc2)nc1` gave Pf growth 48h 84%, Shiga toxin inh 7, HCMV antiviral 44, Pf growth 96h 19%, Cycloheximide cs 6 and HCV inh 5%.
Screening CCCN1C(=O)/C(=N\OCC(=O)Nc2ccc(C(C)C)cc2)c2ccccc21 returned Pf growth 48h 52%, Shiga toxin inh -8, HCMV antiviral inconclusive, Pf growth 96h 34%, Cycloheximide cs 0 and HCV inh -12%.
`Clc1ccc(OCc2nnc(SCc3nnc(-c4ccccc4)o3)o2)c(Cl)c1` gave Pf growth 48h 26%, Shiga toxin inh 56*, HCMV antiviral -2, Cycloheximide cs 39* and HCV inh -28%.
O=C(N/N=C/c1ccc(O)c(Br)c1)c1cc2c(ccc3ccccc32)o1 was read as Pf growth 48h inconclusive, Shiga toxin inh -10, HCMV antiviral 4, Pf growth 96h inconclusive, Cycloheximide cs -2 and HCV inh -12%.
Screening CCc1ccccc1NC(=O)CN(C)C(=O)CSc1nnc(Nc2ccc(C)cc2)s1 returned Pf growth 48h -22%, Shiga toxin inh -9, HCMV antiviral -14, Pf growth 96h inconclusive, Cycloheximide cs -1 and HCV inh inconclusive.
For O=C(Nc1cccc2ccccc12)N1CCCN(c2c(Cl)cncc2Cl)CC1 the results were Pf growth 48h inconclusive, Shiga toxin inh -7, HCMV antiviral inconclusive, Pf growth 96h 5.9µM*, Cycloheximide cs -1 and HCV inh -3%.
CC(O)[C@H]1CNCCN1CC1(c2ccccc2)CC1 (stereo partly drawn) was read as Pf growth 48h inconclusive, HCMV antiviral 13, Pf growth 96h 41% and HCV inh 21%.
CCn1nc(NC(=O)c2cccnc2)c2cc3ccccc3nc21 was read as Shiga toxin inh -16, HCMV antiviral 11, Pf growth 96h -15%, Cycloheximide cs -2 and HCV inh -28%.
For COCCNC(=O)/C(C#N)=C/c1ccc(-c2ccc(S(=O)(=O)N3CCOCC3)cc2)o1 the results were Pf growth 48h -25%, Shiga toxin inh -13, HCMV antiviral -14, Pf growth 96h -22%, Cycloheximide cs -4 and HCV inh 10%.
Screening Cc1ccc2nc3sc(C(=O)N4CCCc5ccccc54)c(N)c3cc2c1 returned Pf growth 48h inconclusive, Shiga toxin inh -9, HCMV antiviral -90*, Pf growth 96h inconclusive, Cycloheximide cs 9 and HCV inh inconclusive.
For Cc1oc2ccc(O)cc2c1C(=O)c1ccc(Cl)cc1 the results were Shiga toxin inh 69, HCMV antiviral 11, Pf growth 96h 3%, Cycloheximide cs 17* and HCV inh inconclusive.
Screening Cc1ccnc(NC(=O)CCCc2ccccc2)c1 returned Pf growth 48h 126%, Shiga toxin inh 74*, HCMV antiviral 34, Pf growth 96h 25%, Cycloheximide cs 58* and HCV inh 9%.
CCC(C)NC(=O)CSC1=Nc2ccccc2C2=NC(CC(=O)NCc3ccc(F)cc3)C(=O)N12 (stereo not drawn) was read as Pf growth 48h 13µM*, Shiga toxin inh -5, HCMV antiviral -16, Pf growth 96h inconclusive, Cycloheximide cs -3 and HCV inh 12%.
Screening COC(=O)[C@@]1(C)[C@H]2C(=O)N(Cc3ccccc3)C(=O)[C@H]2[C@H]2CN=C(SCC(=O)c3ccccc3)N21 returned HCMV antiviral -17 and HCV inh -10%[8.37 µM].
For COc1cccc(-n2cc(C(=O)OCc3ccc(F)c(F)c3)c3ccccc3c2=O)c1 the results were HCMV antiviral 8.
Screening CCOC(=O)c1sc(NC(=O)/C=C/c2ccc(OCC)cc2)c(C(=O)OCC)c1C returned HCMV antiviral -17.
For COc1cccc(NC(=O)c2ccc(-c3ccccc3[N+](=O)[O-])o2)c1 the results were Pf growth 48h -4%, Shiga toxin inh 37, HCMV antiviral inconclusive, Pf growth 96h 26%, Cycloheximide cs 25 and HCV inh inconclusive.
Screening COc1ccc(-n2nc3cc(C)c(NC(=O)C(C)C)cc3n2)cc1 returned Pf growth 48h 206%, Shiga toxin inh 69*, Pf growth 96h inconclusive and Cycloheximide cs 36*.
For CSc1nc(SCC(=O)NC(c2ccccc2)c2ccccc2)c2c3c(sc2n1)CN(C)CC3 the results were Pf growth 48h 7.4µM*, Shiga toxin inh 12, HCMV antiviral -29, Pf growth 96h 2.9µM*, Cycloheximide cs -4 and HCV inh 1.8µM*.
Screening CC(C)SCC(=O)Nc1ncc2c(n1)-c1ccccc1CC2 returned Pf growth 48h inconclusive, Shiga toxin inh 20, HCMV antiviral -64*, Pf growth 96h 18%, Cycloheximide cs 20 and HCV inh inconclusive.
`CC(C)CNc1ncnc2c1sc1nc(N3CCOCC3)c3c(c12)CC(C)(C)OC3` gave Pf growth 48h inconclusive, Shiga toxin inh -22, HCMV antiviral -2, Pf growth 96h inconclusive, Cycloheximide cs 18 and HCV inh inconclusive.
COC(=O)c1cc(C(=O)NNC(=O)c2ccc3c(c2)OCO3)cc([N+](=O)[O-])c1 was read as Pf growth 48h 5%, HCMV antiviral -17, Pf growth 96h inconclusive and HCV inh 8%.
`Cc1cc(O)c(C(c2cccc(F)c2)N2CCN(c3ccccc3)CC2)c(=O)n1Cc1ccco1` (stereo not drawn) gave HCMV antiviral 11.
CCOc1ccc2nc(N(CCCN(C)C)C(=O)c3ccc(S(=O)(=O)N4CCc5ccccc5C4)cc3)sc2c1 was read as Pf growth 48h inconclusive, Shiga toxin inh 30, HCMV antiviral -5, Pf growth 96h inconclusive, Cycloheximide cs 4 and HCV inh 2%.

Assay outcomes as filed in PubChem.
